About 83,000 compounds went through this panel and 20% of them were active in at least one assay; those are over-represented in the sample as a whole.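 Method: cells in 96-well plates; compound added at one concentration; 48 h incubation; percent growth measured; values under 10 scored active.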 Unmarked numbers belong to inactive results. The source made the active and inactive calls.

Some test systems named below: RPMI-8226 leukemia; OVCAR-5 ovarian; OVCAR-4 ovarian; SK-OV-3 ovarian; IGROV1 ovarian; OVCAR-3 ovarian; HS 578T breast; NCI/ADR-RES ovarian; T-47D breast; OVCAR-8 ovarian.
Holding throughout (assay): NCI-60 one-dose screen, 48 h (100 = growth as untreated, 0 = no growth, -100 = all killed)
Details in all cases: 10 µM unless noted

For the compound `Cc1ccc2nc(NC(=O)CSC(=S)N3CCN(c4ccccc4)CC3)sc2c1`, the growth was 79.3% in the assay on RPMI-8226 leukemia; 95.6% in the assay with OVCAR-5 ovarian; 92.7% with OVCAR-4 ovarian; 111% in the assay with SK-OV-3 ovarian; -4.12% (active) in the assay with IGROV1 ovarian; 104% in the assay on OVCAR-3 ovarian. Besides, the growth in the assay with HS 578T breast is 104%; in the assay with NCI/ADR-RES ovarian it was 88.2%; in the assay on T-47D breast, 85.7%.

For `C=CCN1C(=O)/C(=c2\sc3n(c2=O)NC2C(N=3)N(CC)C(=O)N2CC)c2ccccc21` (stereo not given), the growth in the assay on RPMI-8226 leukemia was 66.1%; with OVCAR-5 ovarian, 44.2%; in the assay on OVCAR-4 ovarian it was 39.2%; in the assay with IGROV1 ovarian it was 34.2%; with OVCAR-3 ovarian, 22.5%; in the assay on HS 578T breast, 29.4%. In addition, the growth in the assay with NCI/ADR-RES ovarian is 18.7%; in the assay with T-47D breast, 54.4%.

As to `COc1ccc(N2C(=O)CC(c3cc(OC)c(OC)c(OC)c3)C3C2=NC(=O)N3C)cc1` (stereo not given), the growth was 119% with RPMI-8226 leukemia; 102% in the assay on OVCAR-5 ovarian; 105% in the assay with OVCAR-4 ovarian; 108% in the assay on SK-OV-3 ovarian; 109% with IGROV1 ovarian; 108% with OVCAR-3 ovarian. The growth in the assay on HS 578T breast was 97.1%; in the assay with NCI/ADR-RES ovarian it was 109%; with T-47D breast it was 95.7%.

As for `Cc1cccc2c(=O)c3c(sc12)c(NCCN)nc1ccccc13`, the growth in the assay on RPMI-8226 leukemia was -37.9% (active); with OVCAR-5 ovarian it was -46.9% (active); in the assay on OVCAR-4 ovarian, -24.4% (active); with IGROV1 ovarian it was -70.1% (active); in the assay with OVCAR-3 ovarian it was -89.6% (active); with HS 578T breast it was 37.1%. In addition, the growth in the assay with NCI/ADR-RES ovarian was -45.5% (active); with T-47D breast it was -50.2% (active).

Turning to `COC(=O)/C(CCC=C(C)C)=C1\[C@@H](OC(C)=O)C[C@@]2(C)[C@H]1C[C@@H](O)[C@H]1[C@@]3(C)CC[C@H](NC(=O)c4cnccn4)[C@@H](C)[C@@H]3CC[C@@]12C`, the growth with RPMI-8226 leukemia is 75.8%; in the assay with OVCAR-5 ovarian, 109%; in the assay on OVCAR-4 ovarian, 98.4%; in the assay on IGROV1 ovarian, 107%; with OVCAR-3 ovarian, 108%; with HS 578T breast, 96.4%. The growth in the assay on NCI/ADR-RES ovarian was 99.4%; in the assay with T-47D breast, 87.4%.

On to `COc1cc(/C=C/C(=O)c2ccc(Nc3nc(NCCO)nc(N4CCOCC4)n3)cc2)cc(OC)c1OC`, for which the growth with RPMI-8226 leukemia is -21% (active); in the assay on OVCAR-8 ovarian, 11.6%; with OVCAR-4 ovarian it was 23.9%; with IGROV1 ovarian, 20.6%; in the assay on OVCAR-3 ovarian, 2.88% (active); with HS 578T breast it was 9.53% (active). Further, the growth with NCI/ADR-RES ovarian is 53.7%; with T-47D breast, 32.1%.

With `Cc1ccc(C(=O)c2oc3ccc4c(C)cc(=O)oc4c3c2C)cc1`, the growth is 0.992% (active) in the assay with RPMI-8226 leukemia; 66% in the assay with OVCAR-5 ovarian; 33.9% in the assay with OVCAR-4 ovarian; 46.9% in the assay with SK-OV-3 ovarian; 28.7% in the assay with OVCAR-3 ovarian; 86.5% with HS 578T breast. For the same compound, the growth in the assay with NCI/ADR-RES ovarian is 29.5%; in the assay on T-47D breast it was 14.8%.

Consider `COC(=O)c1c2c(c(C)[n+]([O-])c1C)C(=O)C(NCc1ccc(Br)cc1)=CC2=O`, for which the growth with RPMI-8226 leukemia is 47.6%; in the assay on OVCAR-8 ovarian it was 4.52% (active); in the assay with OVCAR-4 ovarian, -27% (active); in the assay on IGROV1 ovarian it was 5.51% (active); in the assay on OVCAR-3 ovarian it was -21.5% (active); in the assay with HS 578T breast, 82.4%. Also, the values for the growth in the assay on NCI/ADR-RES ovarian and in the assay with T-47D breast were -3.23% (active) and 20.5%, respectively.

On to `COc1cc(/C(C#N)=C/c2nc3c(N4CCOCC4)nc(Cl)nc3n2C)cc(OC)c1OC`, for which the growth was 7.11% (active) in the assay on RPMI-8226 leukemia; 21.8% with OVCAR-8 ovarian; 21.9% in the assay with OVCAR-4 ovarian; 8.43% (active) in the assay with IGROV1 ovarian; 0.593% (active) in the assay on OVCAR-3 ovarian; 0.385% (active) with HS 578T breast. Also, the growth in the assay with NCI/ADR-RES ovarian is 8.53% (active); in the assay on T-47D breast, 33.9%.

Regarding `COc1ccc(/C(C#N)=C/c2nc3c(N4CCOCC4)nc(Cl)nc3n2C)cc1OC`, the growth in the assay on RPMI-8226 leukemia was -7.23% (active); in the assay on OVCAR-8 ovarian, 14.5%; in the assay with OVCAR-4 ovarian, -25% (active); in the assay on IGROV1 ovarian, 3.01% (active); in the assay with HS 578T breast it was 13.2%; in the assay with NCI/ADR-RES ovarian it was 11.7%. Besides, in the assay with T-47D breast, the growth is -17.1% (active).

With `O=C(Nc1ccc(N2CCNCC2)cc1)c1[nH]ncc1Nc1cc(C2CC2)ncn1`, the growth is 55.4% in the assay on RPMI-8226 leukemia; 99% with OVCAR-5 ovarian; 62.3% in the assay on OVCAR-4 ovarian; 10.3% with SK-OV-3 ovarian; 33.4% in the assay on IGROV1 ovarian; 43.7% in the assay on OVCAR-3 ovarian. Besides, the growth was 41.1% in the assay on HS 578T breast, 102% in the assay on NCI/ADR-RES ovarian and 57.1% in the assay with T-47D breast.

Take `CC1=C(C(=O)OCC2CCN(C(=O)OC(C)(C)C)CC2)[C@H](c2cccc(C#N)c2)C2=C(CC(C)(C)CC2=O)N1`: the growth is 41.5% in the assay on RPMI-8226 leukemia; 75.9% in the assay with OVCAR-5 ovarian; 61.7% with OVCAR-4 ovarian; 84% in the assay on SK-OV-3 ovarian; 47.8% in the assay with IGROV1 ovarian; 58.3% with OVCAR-3 ovarian. Further, the growth was 61.7% in the assay on HS 578T breast, 50.6% with NCI/ADR-RES ovarian and 69.8% with T-47D breast.

For the compound `Cc1cc(Br)c(N)c(Br)c1`, the growth in the assay on RPMI-8226 leukemia is 99.5%; in the assay on OVCAR-5 ovarian, 100%; in the assay on OVCAR-4 ovarian, 94.9%; with SK-OV-3 ovarian, 83.3%; in the assay with IGROV1 ovarian, 110%; in the assay on OVCAR-3 ovarian, 108%. Also, the growth with NCI/ADR-RES ovarian was 98%; in the assay with T-47D breast, 92.5%.

As to `O=C(NC1CCCCC1)C(c1cccs1)N(CCc1ccccc1)C(=O)c1ccco1` (stereo not given), the growth with RPMI-8226 leukemia is 79.7%; in the assay on OVCAR-5 ovarian, 87.1%; with OVCAR-4 ovarian, 95.9%; with SK-OV-3 ovarian, 89.6%; with IGROV1 ovarian it was 97.7%; with OVCAR-3 ovarian it was 96.6%. The figures for the growth in the assay on HS 578T breast, in the assay on NCI/ADR-RES ovarian and in the assay on T-47D breast were 93.8%, 94.3% and 85.1%, respectively.

Take `Brc1ccc(Nc2nc3ccccc3nc2Nc2ccc(Br)cc2)cc1`: the growth in the assay on RPMI-8226 leukemia is -12.3% (active); with OVCAR-5 ovarian, 6.38% (active); in the assay with OVCAR-4 ovarian, 12.7%; with SK-OV-3 ovarian, -16.7% (active); with IGROV1 ovarian it was 1.3% (active); with OVCAR-3 ovarian, -55.4% (active). Besides, the results for the growth with HS 578T breast, in the assay with NCI/ADR-RES ovarian and in the assay with T-47D breast were -1.34% (active), 5.04% (active) and -4.85% (active), respectively.
